The whole screen tested about 340,000 compounds, of which about 2,100 (0.62%) were called active.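 Rule for the calls: active = first-screen hits whose inhibition reached a set limit at any dose in the follow-up dose series; inconclusive = inhibition above the set first-screen limit but never retested; inactive = the rest.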 Only a sample is shown. Entries with a potency or affinity are not part of this list.
target: Rac GTPase-activating protein 1 (Homo sapiens) (UniProt Q9H0H5); assay: blockers of MgcRacGAP-driven Rac1 GTP hydrolysis – biochemical, ADP Hunter fluorescence, primary and confirmatory, confirmation (AID 624330); details: MgcRacGAP-stimulated Rac1 GTP hydrolysis, at 30 µM, active compounds read high, GST-tagged Rac1 F28L mutant substrate;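 note: fluorescence reports GDP produced by GAP-driven GTP hydrolysis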
Sequence (Q9H0H5 whole entry, looked up): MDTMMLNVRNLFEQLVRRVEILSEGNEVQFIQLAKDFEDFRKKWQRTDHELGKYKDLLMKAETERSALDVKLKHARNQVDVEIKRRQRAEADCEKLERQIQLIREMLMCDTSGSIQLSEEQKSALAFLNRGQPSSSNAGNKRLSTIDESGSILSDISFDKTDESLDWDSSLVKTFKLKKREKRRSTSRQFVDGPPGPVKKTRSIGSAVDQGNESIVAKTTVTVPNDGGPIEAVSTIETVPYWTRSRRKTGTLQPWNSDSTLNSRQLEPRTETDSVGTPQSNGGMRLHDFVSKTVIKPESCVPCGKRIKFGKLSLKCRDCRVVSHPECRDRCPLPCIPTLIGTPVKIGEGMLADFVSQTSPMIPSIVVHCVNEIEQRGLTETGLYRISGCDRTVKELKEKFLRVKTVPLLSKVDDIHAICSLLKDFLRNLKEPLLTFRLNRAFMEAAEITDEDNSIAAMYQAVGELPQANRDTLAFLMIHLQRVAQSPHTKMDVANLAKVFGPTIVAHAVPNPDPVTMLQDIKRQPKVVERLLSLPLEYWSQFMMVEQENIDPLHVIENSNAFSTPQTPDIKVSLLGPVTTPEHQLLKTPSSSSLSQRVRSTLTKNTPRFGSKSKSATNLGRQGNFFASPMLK

inhibition, inactive:
Cc1ccc(S(=O)(=O)N(CC(=O)N2CCOCC2)c2ccccc2F)cc1 2.11%
Oc1cccc(-c2nc3ccccc3s2)c1 8.24%
COc1ccc(-c2nc3ccccc3s2)cc1NC(C)=O -7.89%
Oc1ccc(-c2nc3ccccc3s2)cc1 15.1%
COc1ccc(-c2nc3ccccc3s2)cc1O 11.7%
Cc1ccc(OCC(=O)N(Cc2cccc(F)c2)C2CCS(=O)(=O)C2)cc1 (centres undefined) 8.85%
COc1ccc(C(=O)Sc2nncc3ccccc23)cc1 -1.75%
O=C(Nc1ccccc1SC(=O)c1ccccc1)c1ccccc1 18.6%
CCc1nc2ccccc2c(C(=O)OCC(=O)N(C)Cc2ccccc2)c1C 3.21%
CCN(CC)CCNC(=O)c1ccc(NC(=O)c2ccc3c(c2)CCC3)cc1 3.69%
CCN(CC(=O)Nc1ccc(NC(C)=O)cc1)CC(=O)Nc1cc(C)on1 5.22%
CSCC(=O)Nc1cc(C)on1 -9.86%
CCCCN(C)CCC(=O)Nc1ccc2c(c1)CCC2 6%
O=C(NCc1ccccn1)Nc1cccc(F)c1 7.66%
C=CCN(CC=C)c1ncnc2[nH]ncc12 0.33%
COc1cc(C)c(S(=O)(=O)Nc2ccccc2F)cc1C 0.77%
CCn1nc(C(=O)NCc2nnc3ccccn23)c2ccccc2c1=O 2.43%
CCOC(=O)C1CN(S(=O)(=O)c2ccc(OC)cc2)c2cc(S(=O)(=O)CC)ccc2O1 (centres undefined) -8.53%
CC1=NN(C(N)=S)C(=O)C1N=Nc1ccc(Cl)cc1 (centres undefined) 13.3%
CC1=NN(C(N)=S)C(=O)C1N=Nc1ccc(Br)cc1 (centres undefined) 12.4%
CCC(C)NC(=O)CS(=O)Cc1nc(-c2cccc(C)c2)oc1C (centres undefined) 2.8%
CCn1cc(C(=O)N2CCN(c3ccccn3)CC2)c2cc(OC)c(OC)cc2c1=O -4.67%
CC1=C(C(N)=O)C(c2ccc(Cl)c(Cl)c2)n2ncnc2N1 (centres undefined) 3.56%
Cn1c(N2CCOCC2)c(C=O)c2ccccc21 8.54%
CN1CCN(c2c(/C=N/O)c3ccccc3n2C)CC1 28.5%
O=C(Nc1ccc(C(=O)O)cc1)/C(=C\c1ccco1)NC(=O)c1ccc(Br)cc1 18.2%
COc1ccc2c3c(cccc13)C(=O)N(O)C2=O 1.13%
COc1ccc2c3c(cccc13)OC2=O 5.25%
COc1ccc(CCNC(=O)c2nnc(Cc3c(F)cccc3Cl)o2)cc1OC 3.35%
O=C1N[C@H](Cc2ccccc2)CO1 3.86%
O=C1OC(Cc2ccccc2)C(c2ccccc2)C1=O (centres undefined) 3.8%
COc1ccc(Br)cc1C(=O)Nc1cccc(-c2nnc(-c3ccco3)o2)c1 -5.03%
COc1ccc(NC(=O)c2ccc(OC(F)F)cc2)cc1Cl -1.44%
O=C(O)c1cc(N/N=C/c2c[nH]c3ccccc23)ccc1Cl 23.8%
O=C(O)c1ccc(S(=O)(=O)NN=Cc2c[nH]c3ccccc23)cc1 14.2%
COc1ccc2c(/C=N/NS(=O)(=O)c3ccc(C)cc3)c[nH]c2c1 11.2%
COc1ccc(C(=O)N/N=C/c2c[nH]c3ccccc23)cc1 16.4%
COc1ccc(S(=O)(=O)N2CCCCC2)cc1NC(=O)CCc1cc(OC)c(OC)c(OC)c1 2.57%
O=C(COC(=O)Cc1c(Cl)cccc1Cl)Nc1ccccc1-c1ccccc1 1.56%
CC1(C)CC(=O)C(Sc2ccccc2)=C(O)C1 -4.47%
O=C(O)C1CC(c2ccccc2)=Nc2ccccc2S1 (centres undefined) 6.83%
CCOC(=O)Nc1ccc2c(c1)nc1n2CCN(CCOC)C1 8.24%
NS(=O)(=O)c1ccc(NC(=O)CSc2nc3c(c(=O)[nH]2)CCCC3)cc1 6.37%
COc1ccc(CNC(=O)CN2CCN(c3ccc(F)cc3)CC2)cc1 6.2%
CCN(CC(=O)NCc1ccc(F)cc1)C(=O)CN1CCN(c2ccccc2OC)CC1 2.73%
CCOc1ccccc1NC(=O)Cn1cnc2c(cnn2-c2ccc(C)c(C)c2)c1=O 9.09%
CC[C@@]1(C(=O)OC)N[C@H](CN(C)C(=O)c2ccc(F)cc2)[C@@H]2C(=O)N(Cc3ccccc3)C(=O)[C@@H]21 1.15%
CC(C)Cc1nnc(NC(=O)CCC(=O)NCCc2ccc(Cl)cc2)s1 4.94%
C[C@]12CC[C@@H]3c4ccc(O)cc4CC[C@H]3[C@@H]1CCC2=O 9.39%
CC12CCC3c4ccc(O)cc4CCC3C1CCC2=O (centres undefined) 5.82%
CC(O)Cn1c(N2CCCC2)nc2c1c(=O)[nH]c(=O)n2C (centres undefined) 4.91%
O=[N+]([O-])c1ccc2nc(C3CCCCC3)[nH]c2c1 6.17%
Cc1nc2ccc(-c3nc4cc(N)ccc4o3)cc2[nH]1 4.01%
Cc1nc2ccc(-c3nc4ccccc4[nH]3)cc2[nH]1 22.2%
Cc1ccc2nc(C3CCCCC3)[nH]c2c1 9.42%
O=[N+]([O-])c1ccc2nc(-c3ccc(Cl)cc3)[nH]c2c1 9.26%
c1cncc(-c2nc3cc4ccccc4cc3[nH]2)c1 21.6%
c1cncc(-c2nc3ccccc3[nH]2)c1 3.11%
Clc1ccc(-c2nc3ccncc3[nH]2)cc1 -13.9%
C=CCNC(=S)NNC(=O)c1ccc2c(c1)OCO2 4.79%
CC(NC(=O)C(=O)N1CCOCC1)C(c1cccs1)N1CCN(c2ccccc2)CC1 (centres undefined) 11%
CC1CCCN(C(=O)C2CCN(S(=O)(=O)c3ccc4c(c3)CC(C)N4C(=O)C3CC3)CC2)C1 (centres undefined) -0.15%
COc1ccc(CNC(=O)C(NS(=O)(=O)c2ccc3c(c2)CCCN3C(C)=O)C(C)C)cc1 (centres undefined) 6.24%
COc1cccc(CNC(=O)CCS(=O)(=O)c2ccc3c(c2)NC(=O)CS3)c1 6.72%
